Measurements from PubChem BioAssay AID1159580 (chemical genetic matrix, 2015).
“And” between values parts separate entries of the source, which are not always exact repeats. Equal values may be shown once. About 2,000 (36%) of roughly 5,500 compounds were called active. Inconclusive results (about 18%) are left out. Rule as the data show it: active = normalized growth mostly below about 0.91 (no sharp cut-off); inconclusive = no clear call, values can overlap the other calls; inactive = mostly above about 0.92. Some of the results follow.

Test: chemical genetic growth profiling, strain panel (AID 1159580);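 also: tested at 20 µM; growth read once vehicle control cultures reached saturation at 30 °C; 1 = growth at the plate median or of vehicle wells; lower values mean less growth of the strain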
Details: S. cerevisiae deletion strains, growth OD

Measured: normalized growth

O=c1[nH]c(=O)n(C2C[C@@H](O)[C@@H](CO)O2)cc1F (stereo partly drawn)
inactive: locus YAL013W, strain DEP1, hits give low values 1.04 | locus YAL021C, strain ccr4, hits give low values 1.01 | locus YAL026C, strain drs2, hits give low values 0.996 | locus YAL030W, strain snc1, hits give low values 0.992 | locus YBL061C, strain skt5, hits give low values 0.987 | locus YBR009C, strain hhf1, hits give low values 1 | locus YBR021W, strain FUR4, hits give low values 1 | locus YBR023C, strain chs3, hits give low values 1 | locus YBR171W, strain sec66, hits give low values 0.993 | locus YBR229C, strain ROT2, hits give low values 1 | locus YBR231C, strain swc5, hits give low values 1 | locus YBR279W, strain paf1, hits give low values 1.01 | locus YCL011C, strain gbp2, hits give low values 1.01 | locus YCL016C, strain dcc1, hits give low values 0.994 | locus YCL029C, strain bik1, hits give low values 1.01 | locus YCL061C, strain MRC1, hits give low values 0.996 | locus YCL069W, strain vba3, hits give low values 0.987 | locus YCR088W, strain abp1, hits give low values 0.986 | locus YDL005C, strain med2, hits give low values 0.992 | locus YDL035C, strain GPR1, hits give low values 0.99 | locus YDL040C, strain nat1, hits give low values 1.01 | locus YDL074C, strain BRE1, hits give low values 1.04 | locus YDL101C, strain DUN1, hits give low values 1.03 | locus YDL185W, strain tfp1, hits give low values 1.01 | locus YDL192W, strain arf1, hits give low values 1.02 | locus YDR001C, strain nth1, hits give low values 0.979 | locus YDR069C, strain doa4, hits give low values 0.998 | locus YDR101C, strain arx1, hits give low values 1.01 | locus YDR137W, strain rgp1, hits give low values 0.989 | locus YDR159W, strain sac3, hits give low values 0.992 | locus YDR162C, strain NBP2, hits give low values 0.993 | locus YDR195W, strain ref2 0.984 | locus YDR297W, strain sur2, hits give low values 0.998 | locus YDR318W, strain mcm21, hits give low values 1.01 | locus YDR334W, strain swr1, hits give low values 0.97 | locus YDR335W, strain msn5, hits give low values 1.01 | locus YDR388W, hits give low values 1.01 | locus YDR392W, strain spt3, hits give low values 0.994 | locus YDR502C, strain sam2, hits give low values 1.01 | locus YEL003W, strain gim4, hits give low values 0.989 | locus YEL037C, strain rad23, hits give low values 0.993 | locus YEL061C, strain CIN8 (second series), hits give low values 0.981 | locus YEL061C, strain CIN8, hits give low values 1.01 | locus YER015W, strain faa2, hits give low values 0.998 | locus YER016W, strain bim1, hits give low values 1.01 | locus YER110C, hits give low values 1.02 | locus YER111C, strain swi4, hits give low values 0.996 | locus YER155C, strain BEM2 (second series), hits give low values 1.01 | locus YER155C, strain BEM2, hits give low values 1.01 | locus YER167W, strain BCK2, hits give low values 1 | locus YFR010W, strain ubp6, hits give low values 1.01 | locus YGL078C, strain dbp3, hits give low values 1 | locus YGL086W, strain mad1, hits give low values 1.01 | locus YGL167C, strain pmr1, hits give low values 0.996 | locus YGL173C, strain kem1, hits give low values 1.01 | locus YGL227W, strain vid30, hits give low values 0.979 | locus YGL240W, strain doc1, hits give low values 0.972 | locus YGL248W, strain PDE1, hits give low values 1.03 | locus YGL253W, strain hxk2, hits give low values 1 | locus YGR078C, strain PAC10, hits give low values 1.03 | locus YGR135W, strain pre9, hits give low values 1.01 | locus YGR252W, strain gcn5, hits give low values 1.01 | locus YHR013C, strain ard1, hits give low values 1.01 | locus YHR027C, strain rpn1, hits give low values 0.98 | locus YHR030C, strain SLT2, hits give low values 1 and 0.982 | locus YHR079C, strain IRE1 (second series), hits give low values 1.02 | locus YHR079C, strain IRE1, hits give low values 0.965 | locus YHR094C, strain hxt1, hits give low values 1.02 | locus YHR129C, strain ARP1, hits give low values 1.01 | locus YHR142W, strain chs7, hits give low values 0.985 | locus YHR200W, strain rpn10, hits give low values 1.01 | locus YIL066C, strain RNR3, hits give low values 0.988 | locus YIL073C, strain SPO22, hits give low values 1.04 | locus YIL125W, strain kgd1, hits give low values 1.02 | locus YIR030C, strain dcg1, hits give low values 1.01 | locus YJL092W, strain hpr5, hits give low values 0.971 | locus YJL095W, strain BCK1 (second series), hits give low values 1.01 | locus YJL095W, strain BCK1, hits give low values 1.06 and 0.975 | locus YJL115W, strain asf1, hits give low values 0.982 | locus YJL129C, strain trk1, hits give low values 0.963 | locus YJL134W, strain LCB3, hits give low values 1.01 | locus YJL154C, strain vps35, hits give low values 0.993 | locus YJL164C, strain tpk1, hits give low values 1 | locus YJL166W, strain qcr8, hits give low values 1.01 | locus YJL168C, strain set2, hits give low values 1.01 | locus YJL187C, strain SWE1 (second series), hits give low values 1.05 | locus YJL187C, strain SWE1, hits give low values 0.994 | locus YJR043C, strain POL32, hits give low values 0.975
